Test results published in PubChem BioAssay (Tox21).
Where “and” joins values, the source holds several entries; their conditions need not be identical. Identical values can stand only once. Records with an inconclusive call do not appear. Where a call stands in place of a potency, no number is given. More than one record can exist for a structure, and the calls need not agree. Calls of active or inactive are those of the source. Calls come from the whole dose curve; as a rule, active = well fitted curve in the direction sought with a large enough effect in the repeat runs; inconclusive = weak or mixed curves; inactive = no such curve, though single readings can be large; an effect the other way counts as inactive or inconclusive.

How the values were obtained:
[1] = Human pregnane X receptor (PXR) small molecule agonists, qHTS cell viability counter screen (AID 1346977); note: nearly all actives have a fitted effect of over 50% in size
In short: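 PXR-Luc HepG2 cells in medium with 5% charcoal-stripped FBS were pre-incubated 5hr, then exposed to compounds for 24hr at 37C. Viability was read in the same wells by CellTiter-Fluor fluorescence, reagent added after 23hr with a 1hr incubation.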

[2] = Caspase-3/7 induction in HepG2 cells by small molecules, qHTS assay (AID 1346978); note: nearly all actives have a fitted effect of over 15% in size
In short: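 Wild-type HepG2 cells, 2,000/well, settled 5 hr at 37 C and 5% CO2, then compound-treated for 17 hr; caspase-3/7 activity read by luminescent Caspase-Glo 3/7 after 30 min at room temperature.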

[3] = Caspase-3/7 induction in CHO-K1 cells by small molecules, qHTS cell viability counter screen (AID 1346979); note: nearly all actives have a fitted effect of over 35% in size; note: potency is the fitted concentration of half-maximal effect
In short: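 Wild-type CHO-K1 cells were seeded at 1,500 per well, rested 5hr at 37 C, then exposed to compounds in DMSO. After 16hr, CellTiter-Fluor reagent was added and fluorescence read 1hr later as the viability measure.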

[4] = Caspase-3/7 induction in CHO-K1 cells by small molecules, qHTS assay (AID 1346980); note: nearly all actives have a fitted effect of over 15% in size
In short: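 Wild-type CHO-K1 cells exposed to compounds for 17hr at 37 C, 5% CO2. Caspase-3/7 activity then measured by Caspase-Glo 3/7 luminescence after 30min at room temperature.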

[5] = Caspase-3/7 induction in HepG2 cells by small molecules, qHTS cell viability counter screen (AID 1346981); note: nearly all actives have a fitted effect of over 30% in size; note: potency is the fitted concentration of half-maximal effect
In short: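 Wild-type HepG2 cells (2,000/well) were allowed to settle for 5 hr at 37 C, 5% CO2, then dosed with compounds in DMSO by pin transfer. After 16 hr at 37 C, CellTiter-Fluor was added and fluorescence read 1 hr later.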

[6] = biological target: Nuclear receptor subfamily 1 group I member 2 (Homo sapiens) (UniProt O75469); assay: Human pregnane X receptor (PXR) small molecule agonists, qHTS assay (AID 1346982); note: nearly all actives have a fitted effect of over 35% in size; note: potency is the fitted concentration of half-maximal effect
Chain of Nuclear receptor subfamily 1 group I member 2 (Homo sapiens) (O75469 whole entry, looked up): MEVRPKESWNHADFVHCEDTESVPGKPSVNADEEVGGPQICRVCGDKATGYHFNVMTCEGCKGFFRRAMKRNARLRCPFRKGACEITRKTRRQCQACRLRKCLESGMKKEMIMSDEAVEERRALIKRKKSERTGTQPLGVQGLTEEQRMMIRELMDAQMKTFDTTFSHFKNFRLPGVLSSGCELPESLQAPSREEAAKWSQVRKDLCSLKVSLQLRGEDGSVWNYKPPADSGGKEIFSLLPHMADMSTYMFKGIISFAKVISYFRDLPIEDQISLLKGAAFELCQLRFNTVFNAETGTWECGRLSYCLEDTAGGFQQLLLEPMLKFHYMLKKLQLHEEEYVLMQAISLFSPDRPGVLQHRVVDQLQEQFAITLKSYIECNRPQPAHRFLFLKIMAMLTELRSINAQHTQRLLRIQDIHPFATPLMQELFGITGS
In short: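 PXR-Luc HepG2 cells (CYP3A4 promoter-driven luciferase) were seeded in medium with 5% charcoal-stripped FBS, left 5 hr at 37 C, then exposed to compounds in DMSO for 24 hr. Luminescence was read after ONE-Glo addition.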

[7] = biological target: Cytochrome P450 2D6 (Homo sapiens) (UniProt P10635); assay: Cytochrome P450 Family 2 Subfamily D Member 6 (CYP2D6) small molecule antagonists: luciferase reporter qHTS assay (AID 1671196); note: nearly all actives have a fitted effect of over 50% in size; note: potency is the fitted concentration of half-maximal effect
Chain of Cytochrome P450 2D6 (Homo sapiens) (P10635 whole entry, looked up): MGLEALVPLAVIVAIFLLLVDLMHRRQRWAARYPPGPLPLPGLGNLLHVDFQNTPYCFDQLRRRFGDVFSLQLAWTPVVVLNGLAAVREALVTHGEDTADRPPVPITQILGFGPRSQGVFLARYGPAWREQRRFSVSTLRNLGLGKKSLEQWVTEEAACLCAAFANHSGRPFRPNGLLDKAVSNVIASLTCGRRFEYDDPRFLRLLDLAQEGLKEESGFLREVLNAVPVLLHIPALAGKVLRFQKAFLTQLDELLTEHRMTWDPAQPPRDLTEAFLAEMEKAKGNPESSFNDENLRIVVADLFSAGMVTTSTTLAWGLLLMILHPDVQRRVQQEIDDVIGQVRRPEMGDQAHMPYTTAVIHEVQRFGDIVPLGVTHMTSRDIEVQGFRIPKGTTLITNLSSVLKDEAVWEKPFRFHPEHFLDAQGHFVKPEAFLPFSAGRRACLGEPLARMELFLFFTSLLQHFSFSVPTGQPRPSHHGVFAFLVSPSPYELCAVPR
In short: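 CYP2D6 enzyme–substrate mix was held with compound for 10 min at room temperature, then NADPH regeneration solution was added and the reaction ran 1 h at room temperature. Luciferin product was detected by luminescence after 20 min with detection reagent.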

[8] = biological target: Cytochrome P450 2C19 (Homo sapiens) (UniProt P33261); assay: Cytochrome P450 Family 2 Subfamily C Member 19 (CYP2C19) small molecule antagonists: luciferase reporter qHTS assay (AID 1671197); note: nearly all actives have a fitted effect of over 65% in size; note: potency is the fitted concentration of half-maximal effect
Chain of Cytochrome P450 2C19 (Homo sapiens) (P33261 whole entry, looked up): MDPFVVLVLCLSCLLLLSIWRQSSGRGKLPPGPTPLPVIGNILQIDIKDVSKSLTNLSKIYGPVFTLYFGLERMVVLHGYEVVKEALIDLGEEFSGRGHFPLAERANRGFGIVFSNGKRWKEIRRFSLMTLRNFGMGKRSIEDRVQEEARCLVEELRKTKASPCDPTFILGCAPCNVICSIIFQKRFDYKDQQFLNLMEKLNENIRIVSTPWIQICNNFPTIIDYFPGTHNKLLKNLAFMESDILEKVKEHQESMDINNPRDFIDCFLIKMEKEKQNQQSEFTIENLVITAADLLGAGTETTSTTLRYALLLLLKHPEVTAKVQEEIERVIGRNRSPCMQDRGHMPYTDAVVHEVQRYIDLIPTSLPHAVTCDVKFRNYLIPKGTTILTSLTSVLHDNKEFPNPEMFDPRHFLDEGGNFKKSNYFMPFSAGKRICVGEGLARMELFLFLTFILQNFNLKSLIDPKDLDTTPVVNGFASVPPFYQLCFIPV
In short: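 Compounds were tested on CYP2C19 activity via proluciferin conversion to luciferin. The 37C, 1 h reaction followed NADPH addition; detection reagent stopped it.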

[9] = biological target: Cytochrome P450 2C9 (Homo sapiens) (UniProt P11712); assay: Cytochrome P450 Family 2 Subfamily C Member 9 (CYP2C9) small molecule antagonists: luciferase reporter qHTS assay (AID 1671198); note: nearly all actives have a fitted effect of over 50% in size; note: potency is the fitted concentration of half-maximal effect
Chain of Cytochrome P450 2C9 (Homo sapiens) (P11712 whole entry, looked up): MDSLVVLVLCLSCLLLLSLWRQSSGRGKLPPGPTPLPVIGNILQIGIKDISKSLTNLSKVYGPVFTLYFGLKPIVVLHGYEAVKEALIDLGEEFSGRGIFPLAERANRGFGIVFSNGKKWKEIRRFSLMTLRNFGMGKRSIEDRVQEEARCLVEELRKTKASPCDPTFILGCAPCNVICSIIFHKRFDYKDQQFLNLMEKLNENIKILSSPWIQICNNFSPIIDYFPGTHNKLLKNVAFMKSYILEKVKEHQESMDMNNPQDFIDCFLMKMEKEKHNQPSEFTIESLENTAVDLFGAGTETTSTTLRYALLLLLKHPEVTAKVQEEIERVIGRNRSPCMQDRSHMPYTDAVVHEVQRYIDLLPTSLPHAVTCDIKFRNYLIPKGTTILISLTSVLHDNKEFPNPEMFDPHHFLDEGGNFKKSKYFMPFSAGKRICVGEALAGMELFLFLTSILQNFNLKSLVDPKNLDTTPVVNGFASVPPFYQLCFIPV
In short: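 P450-Glo proluciferin substrate with CYP2C9 enzyme; 10 min RT preincubation, then NADPH regeneration 1 h at 37C; luciferin detection reagent 20 min RT, luminescence in relative luminescence units.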

[10] = biological target: Cytochrome P450 1A2 (Homo sapiens) (UniProt P05177); assay: Cytochrome P450 Family 1 Subfamily A Member 2 (CYP1A2) small molecule antagonists: luciferase reporter qHTS assay (AID 1671199); note: nearly all actives have a fitted effect of over 50% in size; note: potency is the fitted concentration of half-maximal effect
Chain of Cytochrome P450 1A2 (Homo sapiens) (P05177 whole entry, looked up): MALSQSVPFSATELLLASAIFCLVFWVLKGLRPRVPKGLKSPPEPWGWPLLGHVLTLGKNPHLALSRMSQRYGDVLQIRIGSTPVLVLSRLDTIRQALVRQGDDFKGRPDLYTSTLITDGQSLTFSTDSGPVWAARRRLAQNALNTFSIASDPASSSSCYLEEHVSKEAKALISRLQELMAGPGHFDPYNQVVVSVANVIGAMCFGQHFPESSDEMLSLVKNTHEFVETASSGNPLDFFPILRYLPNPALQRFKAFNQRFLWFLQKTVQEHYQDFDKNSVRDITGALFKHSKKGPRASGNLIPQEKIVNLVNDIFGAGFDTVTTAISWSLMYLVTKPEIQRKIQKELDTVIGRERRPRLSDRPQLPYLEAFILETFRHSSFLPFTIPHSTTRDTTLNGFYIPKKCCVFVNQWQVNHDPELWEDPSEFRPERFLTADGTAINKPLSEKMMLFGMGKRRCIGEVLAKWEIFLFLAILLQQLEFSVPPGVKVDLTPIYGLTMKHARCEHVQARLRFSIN
In short: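 Human CYP1A2 activity measured with a P450-Glo proluciferin substrate; compounds in DMSO preincubated 10 min at room temperature with enzyme-substrate mix, then NADPH regeneration system added for 1 h. Luciferin detection reagent, 20 min, luminescence read.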

[11] = biological target: Voltage-gated inwardly rectifying potassium channel KCNH2 (Homo sapiens) (UniProt Q12809); assay: Human Ether-a-go-go-Related Gene (hERG) channel small molecule antagonists: fluorescence cell-based qHTS assay (AID 1671200)
Chain of Voltage-gated inwardly rectifying potassium channel KCNH2 (Homo sapiens) (Q12809 whole entry, looked up): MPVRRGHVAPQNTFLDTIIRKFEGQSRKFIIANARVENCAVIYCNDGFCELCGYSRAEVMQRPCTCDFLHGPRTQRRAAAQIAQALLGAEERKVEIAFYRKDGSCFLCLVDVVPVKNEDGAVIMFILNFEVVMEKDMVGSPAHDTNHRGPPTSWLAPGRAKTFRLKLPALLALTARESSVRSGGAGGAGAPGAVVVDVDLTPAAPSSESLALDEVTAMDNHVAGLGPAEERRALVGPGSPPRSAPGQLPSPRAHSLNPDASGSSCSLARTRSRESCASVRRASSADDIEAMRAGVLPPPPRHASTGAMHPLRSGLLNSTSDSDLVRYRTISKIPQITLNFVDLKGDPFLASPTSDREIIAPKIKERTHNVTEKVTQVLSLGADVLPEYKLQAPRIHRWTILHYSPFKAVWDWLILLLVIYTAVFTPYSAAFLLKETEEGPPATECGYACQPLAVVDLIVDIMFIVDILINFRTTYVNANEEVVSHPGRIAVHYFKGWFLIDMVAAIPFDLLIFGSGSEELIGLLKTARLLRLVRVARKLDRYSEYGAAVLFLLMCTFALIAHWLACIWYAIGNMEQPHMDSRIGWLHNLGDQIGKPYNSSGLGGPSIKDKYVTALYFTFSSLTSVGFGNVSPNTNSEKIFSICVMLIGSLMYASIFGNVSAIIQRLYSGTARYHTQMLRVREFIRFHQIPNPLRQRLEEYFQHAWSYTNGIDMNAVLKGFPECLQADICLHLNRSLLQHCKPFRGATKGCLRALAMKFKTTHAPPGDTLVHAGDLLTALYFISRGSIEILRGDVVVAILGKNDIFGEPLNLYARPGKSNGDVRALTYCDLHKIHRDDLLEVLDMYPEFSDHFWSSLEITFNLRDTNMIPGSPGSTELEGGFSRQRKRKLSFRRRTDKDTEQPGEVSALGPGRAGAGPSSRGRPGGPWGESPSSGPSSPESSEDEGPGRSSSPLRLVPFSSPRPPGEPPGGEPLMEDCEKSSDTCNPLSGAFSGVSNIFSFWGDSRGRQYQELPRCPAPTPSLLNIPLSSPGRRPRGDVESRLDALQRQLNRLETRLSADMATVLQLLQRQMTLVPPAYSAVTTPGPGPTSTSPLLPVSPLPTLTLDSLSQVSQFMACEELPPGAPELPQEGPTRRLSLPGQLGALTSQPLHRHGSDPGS
In short: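 U2OS cells expressing the channel were plated at 1000 cells/well, incubated overnight at 37 C, then loaded with FluxOR II thallium-sensitive dye for 1 h at room temperature in the dark, with a further 10 min at room temperature before stimulation.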

[12] = biological target: Cytochrome P450 3A4 (Homo sapiens) (UniProt P08684); assay: Cytochrome P450 Family 3 Subfamily A Member 4 (CYP3A4) small molecule antagonists: luciferase reporter qHTS assay (AID 1671201); note: nearly all actives have a fitted effect of over 50% in size; note: potency is the fitted concentration of half-maximal effect
Chain of Cytochrome P450 3A4 (Homo sapiens) (P08684 whole entry, looked up): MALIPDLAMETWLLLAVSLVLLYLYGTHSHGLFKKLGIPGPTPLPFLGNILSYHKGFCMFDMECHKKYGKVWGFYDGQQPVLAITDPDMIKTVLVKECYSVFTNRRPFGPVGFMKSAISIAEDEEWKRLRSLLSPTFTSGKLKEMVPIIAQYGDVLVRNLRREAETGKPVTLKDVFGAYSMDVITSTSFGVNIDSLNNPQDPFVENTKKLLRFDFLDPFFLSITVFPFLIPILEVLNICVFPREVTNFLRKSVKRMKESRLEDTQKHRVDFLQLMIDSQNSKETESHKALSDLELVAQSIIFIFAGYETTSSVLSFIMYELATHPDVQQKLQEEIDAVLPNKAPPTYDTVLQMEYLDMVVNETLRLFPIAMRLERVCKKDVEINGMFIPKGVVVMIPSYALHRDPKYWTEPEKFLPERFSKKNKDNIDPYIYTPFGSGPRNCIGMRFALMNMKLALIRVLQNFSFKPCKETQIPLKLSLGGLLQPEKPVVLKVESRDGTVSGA
In short: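 P450-Glo CYP3A4 system with proluciferin substrate; compounds preincubated 10 min RT with enzyme-substrate mix, then NADPH regeneration added for 1 h RT. Detection reagent 20 min, luminescence read as relative luminescence units.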

Structure (SMILES) | Potency [1] | Potency [2] | Potency [3] | Potency [4] | Potency [5] | Potency [6] | Potency [7] | Potency [8] | Potency [9] | Potency [10] | Potency [11] | Potency [12]
Cc1ccncc1 | inactive | inactive | inactive | inactive | inactive | inactive | inactive | inactive | inactive | inactive | inactive | inactive
CCCCCNCCCCC | inactive | inactive | inactive | inactive | inactive | inactive | 36.4 µM (active) | inactive | inactive | inactive | inactive | inactive
CC(=O)OCCC(C)C | inactive | inactive | inactive | inactive | inactive | inactive | inactive | 79.7 µM (active) | inactive | inactive | inactive | inactive
NC(=O)NC(N)=O | inactive | inactive | inactive | inactive | inactive | inactive | inactive | inactive | inactive | inactive |  | inactive
O=[N+]([O-])c1cc(C(F)(F)F)ccc1Cl | inactive | inactive | inactive | inactive | inactive | inactive | inactive | inactive | inactive | inactive |  | inactive
CCCCC(=O)O | inactive | inactive | inactive | inactive | inactive | inactive | inactive | inactive |  | inactive | inactive | inactive
Cc1cc(C)c(O)c(C)c1 | inactive | inactive | 48.6 µM (active) and inactive | inactive | inactive | 30.6 µM (active) and inactive | inactive | 71 µM (active) | 35.6 µM (active) and 79.6 µM (active) | 35.6 µM (active) and 28.3 µM (active) |  | inactive
CC(C=O)Cc1ccc(C(C)(C)C)cc1 (stereo unspecified) | inactive | inactive | inactive | inactive | inactive | inactive | inactive | inactive |  | inactive | inactive | inactive
Cc1ccccc1Cl | inactive | inactive | inactive | inactive | inactive | inactive | inactive | inactive |  | inactive | inactive | inactive
COc1ccc([C@@H]2CC(=O)c3c(O)cc(O[C@@H]4O[C@H](CO[C@@H]5O[C@@H](C)[C@H](O)[C@@H](O)[C@H]5O)[C@@H](O)[C@H](O)[C@H]4O)cc3O2)cc1OC | inactive | inactive | inactive | inactive | inactive | inactive | inactive | inactive |  | inactive | inactive | inactive and 21.7 µM (active)
O=Cc1ccc(CO)o1 | inactive | inactive | inactive | inactive | inactive | inactive | inactive | inactive |  | inactive | inactive | inactive
CCCOC(=O)NCCCN(C)C | inactive | inactive | inactive | inactive | inactive | inactive | inactive and 35.6 µM (active) | 35.6 µM (active) and inactive |  | inactive | inactive | inactive
O=C(Cl)c1ccc(C(=O)Cl)cc1 | inactive | inactive | inactive | inactive | inactive | inactive | inactive | inactive | inactive | inactive and 63.3 µM (active) |  | inactive
CC/C=C(\C(=O)N[C@@H]1C(=O)N2C(C(=O)OCOC(=O)C(C)(C)C)=C(COC(N)=O)CS[C@H]12)c1csc(N)n1 | inactive | inactive | inactive | inactive | inactive | inactive | inactive | 19.5 µM (active) |  | 27.5 µM (active) and inactive | inactive | 
O=C(O)Cc1c[nH]c2ccccc12 | inactive | inactive | inactive | inactive | inactive | inactive | inactive | 17.8 µM (active) and inactive |  | inactive | inactive | inactive
Cc1ccc(C(C)C)cc1 | inactive | inactive | inactive | inactive | inactive | inactive | inactive | inactive |  | inactive | inactive | inactive
O=C1O[C@H]([C@H](O)CO)C(O)=C1O | inactive | inactive | inactive | inactive | inactive | inactive | inactive | inactive |  | inactive | inactive | inactive
CC(=O)C(C)C | inactive | inactive | 63.4 µM (active) and inactive | inactive | inactive | inactive | inactive | inactive | inactive | inactive |  | inactive
O=C1CCCCCCCCCCC1 | inactive | inactive | inactive | inactive | inactive | inactive | inactive | inactive |  | inactive | inactive | inactive
CCCCCCC(=O)O | inactive | inactive | inactive | inactive | inactive | inactive | inactive | inactive |  | inactive | inactive | inactive

Structure (SMILES) | Potency [1] | Potency [2] | Potency [3] | Potency [4] | Potency [5] | Potency [6] | Potency [7] | Potency [8] | Potency [9] | Potency [10] | Potency [11] | Potency [12]
CCCCCCCCO | inactive | inactive | inactive | inactive | inactive | inactive | inactive | inactive | inactive | 37.1 µM (active) |  | inactive
COc1ccccc1[N+](=O)[O-] | inactive | inactive | inactive | inactive | inactive | inactive | inactive | inactive and 35.6 µM (active) | inactive |  |  | inactive
CCCOCC(C)O (stereo unspecified) | inactive | inactive | inactive | inactive | inactive | inactive | inactive | inactive |  | inactive | inactive | inactive
C=CC(C)(C)C | inactive | inactive | inactive | inactive | inactive | inactive | inactive | inactive | inactive | 44.8 µM (active) |  | inactive
O=[N+]([O-])c1ccccc1C(F)(F)F | inactive | inactive | inactive | inactive | inactive | inactive | inactive | 6.95 µM (active) and inactive | inactive | inactive |  | inactive
COc1ccc2cc3[n+](cc2c1OC)CCc1cc2c(cc1-3)OCO2 | inactive | inactive | inactive | inactive | 54.9 µM (active) | inactive | 180 nM (active) and 2.19 µM (active) | 20.2 µM (active) and inactive |  | 25.4 µM (active) and 14.4 µM (active) | inactive | 
COc1cc(NC(=O)CC(C)=O)c(OC)cc1Cl | inactive | inactive | inactive | inactive | inactive | 68.9 µM (active) and 24.3 µM (active) | 79.6 µM (active) | 40.1 µM (active) and 39.9 µM (active) |  | 3.57 µM (active) and 5.64 µM (active) | inactive | 14.2 µM (active) and 15.9 µM (active)
Cc1ncc(CO)c(CO)c1O | inactive | inactive | inactive | inactive | inactive | inactive | inactive | inactive |  | inactive | inactive | inactive
CC(C)c1ccc(C(C)C)cc1 | inactive | inactive | inactive | inactive | inactive | inactive | inactive | inactive | inactive |  | inactive | inactive
CCCCC(CC)COC(=O)c1ccc(C(=O)OCC(CC)CCCC)cc1 (stereo unspecified) | inactive | inactive | inactive | inactive | inactive | inactive | inactive | inactive | inactive |  | inactive | inactive
Cc1ccc([N+](=O)[O-])cc1N | inactive | inactive | inactive | inactive | inactive | inactive | 35.5 µM (active) and 39.9 µM (active) | 35.5 µM (active) and 44.8 µM (active) |  | 11.2 µM (active) and 8.94 µM (active) |  | 
OC1CCCCC1 | inactive | inactive | inactive | inactive | inactive | inactive | inactive | inactive | inactive | inactive |  | inactive
CC1=CC(=O)CC(C)(C)C1 | inactive | inactive | inactive | inactive | inactive | 62.9 µM (active) and inactive | inactive | 18.4 µM (active) and inactive |  | 36.6 µM (active) and inactive |  | inactive
CC(=O)c1nccs1 | inactive | inactive | inactive | inactive | inactive | inactive | inactive | 26.1 µM (active) and inactive | 32.8 µM (active) and inactive |  | inactive | inactive
Oc1ccc(Cc2ccccc2O)cc1 | inactive | inactive | inactive | inactive | inactive | 61.9 µM (active) | inactive | 36 µM (active) and 39.9 µM (active) |  | inactive | inactive | inactive
CN1CCCC1=O | inactive | inactive | inactive | inactive | inactive | 63.2 µM (active) and inactive | inactive | inactive | inactive | inactive |  | inactive
CC(C)=CCC/C(C)=C/C=O | inactive | inactive | inactive | inactive | inactive | inactive | inactive | inactive | inactive and 79.6 µM (active) | inactive |  | inactive and 35.6 µM (active)
COC(=O)/C=C\C(=O)OC | inactive | inactive | inactive | inactive | inactive | inactive | inactive | inactive | inactive | inactive |  | inactive
CC(C)(CO)CO | inactive | inactive | inactive | inactive | inactive | inactive | inactive | inactive | inactive |  |  | inactive
C[Si](C)(C)N[Si](C)(C)C | inactive | inactive | inactive | inactive | inactive | 60.6 µM (active) and inactive | inactive | inactive |  | inactive | inactive | inactive
